Bioassay records: PubChem BioAssay, National Center for Advancing Translational Sciences (NCATS)
A selection: hits, their analogues and other compounds. The true share with any hit is near 10%.
LMNA splice mod: modulators of lamin A splicing; 200,000 tested, 0.01% active; Potency, µM (highest dose often 46.1 µM), actives largely listed as inhibitors; AID 1487; HeLa LMNA splicing GFP/RFP minigene ratio, 48 h; active = well fitted inhibition curve with a large enough effect in the signal ratio, with a control signal flat, not every such curve was filed as active; inconclusive = small, poorly fitted or top-dose-only effect, or effect the other way, or a change in a side signal; the % refers to the signal ratio
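S3 HeLa stable clones carrying a lamin A-EGFP splicing minigene plus DsRed2 were seeded at 600 cells/well in Opti-MEM with 2% FBS, pin-dosed and incubated 48 h at 37°C. Acumen cytometry (488 nm) gave the GFP/RFP total-intensity ratio.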
ALDH1A1 inh: inhibitors of human aldehyde dehydrogenase 1A1; 220,000 tested, 7.3% active; Potency, µM (highest dose often 75.3 µM), hits mostly inhibitors; AID 1030; Purified ALDH1A1, NADH fluorescence, propionaldehyde substrate
HPGD inh: inhibitors of human 15-hydroxyprostaglandin dehydrogenase (HPGD) | P15428 | purified HPGD, NADH fluorescence kinetic, PGE2 substrate | Potency, µM, hits mostly inhibitors | 150,000 tested, 4.3% active | AID 894
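20 nM HPGD preincubated 15 min at room temperature with compound in 50 mM Tris-HCl pH 8, 0.01% Tween 20. Started with 1 mM NAD+ and 30 uM prostaglandin E2; NADH fluorescence (360/450 nm) read 5 times over 30-s intervals, last minus first.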
ALOX12 inhib: inhibitors of human 12-lipoxygenase (ALOX12). purified 12-hLO, xylenol orange hydroperoxide absorbance. Potency, µM (titrated, usually from 57.1 µM), usual class: inhibitors. AID 1452. 150,000 tested, 0.12% active. P18054; active = well fitted inhibition curve with a large enough effect; inconclusive = small, poorly fitted or top-dose-only effect; also: nearly all actives have a fitted effect of over 55% in size
Target sequence (P18054 whole entry, looked up): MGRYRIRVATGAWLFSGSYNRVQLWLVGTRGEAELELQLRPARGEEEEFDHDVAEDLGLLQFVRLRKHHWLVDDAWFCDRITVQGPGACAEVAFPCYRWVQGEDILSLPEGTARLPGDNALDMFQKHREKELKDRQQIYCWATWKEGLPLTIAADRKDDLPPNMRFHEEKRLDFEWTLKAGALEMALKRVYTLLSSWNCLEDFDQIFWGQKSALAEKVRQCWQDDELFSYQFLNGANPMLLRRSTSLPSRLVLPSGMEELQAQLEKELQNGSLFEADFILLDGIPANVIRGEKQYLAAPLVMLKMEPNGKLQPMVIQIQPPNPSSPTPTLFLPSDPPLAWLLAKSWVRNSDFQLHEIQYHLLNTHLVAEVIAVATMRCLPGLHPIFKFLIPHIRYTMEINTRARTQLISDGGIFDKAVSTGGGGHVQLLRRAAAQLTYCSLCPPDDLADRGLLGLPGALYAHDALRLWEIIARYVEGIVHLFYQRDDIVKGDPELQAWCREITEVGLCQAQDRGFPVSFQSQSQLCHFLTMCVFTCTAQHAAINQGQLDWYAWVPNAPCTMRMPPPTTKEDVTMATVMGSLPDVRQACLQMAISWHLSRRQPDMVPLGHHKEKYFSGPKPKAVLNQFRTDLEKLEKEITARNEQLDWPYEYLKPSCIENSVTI
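Hydroperoxide output read as Fe(III)-xylenol orange absorbance, 573-to-405 nm ratio, after 30 min reaction with 40 uM arachidonic acid. Enzyme: 150 nM purified human 12hLO, 15 min compound preincubation; 25 mM Hepes pH 7.0, room temperature.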
PNC inhibitor: perinucleolar compartment assembly inhibition. PC3M PTB-GFP, PNC prevalence imaging, 16 h; hits give low values. activity change (PNC), negative = inhibition, % at 10 µM. 140,000 tested, 3.1% active;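 active = readout at or below -70, meaning at least 70% loss of cells showing the perinucleolar compartment, a nuclear body marking cancer cells; inconclusive = readout between -30 and a set limit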
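Compounds are pinned in duplicate onto adhered PC3M cells stably expressing GFP-tagged PTB and incubated 16 h at 37 C. Cells are then fixed, nuclei stained with Hoechst, and PNC-positive cells counted.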
Each line names hits and unclear results; the compound was inactive in the other large screens; ! = a repeat was not active. Unless noted, calls follow the shape of the dose curve; as a rule, active = well fitted inhibition curve with a large enough effect (not every such curve was filed as active); inconclusive = small, poorly fitted or top-dose-only effect, or another doubt; inactive = no such curve, though single readings can be large or run the other way.

O=C(CSc1nnc(-c2ccccc2Cl)n1Cc1ccco1)Nc1ccc2c(c1)OCCO2	ALDH1A1 inh 10µM, PNC inhibitor -96
CCc1ccc(Cn2c(CNS(=O)(=O)c3ccc(Cl)s3)nc3cccnc32)cc1	none (no result: ALDH1A1 inh, HPGD inh, ALOX12 inhib, PNC inhibitor)
O=C(c1ccc(Cl)cc1)N1CCC(O)(CSc2ccc(Cl)cc2Cl)CC1	LMNA splice mod inconclusive, ALDH1A1 inh 22µM
Cc1ccc(NC(=O)COC(=O)Cc2csc(-c3cccc(F)c3)n2)cc1C	ALDH1A1 inh 11µM, PNC inhibitor inconclusive
COc1ccc(N2CC(NC(=O)C(c3ccccc3)c3ccccc3)CC2=O)cc1OC (stereo unspecified)	none (no result: ALDH1A1 inh, HPGD inh, ALOX12 inhib, PNC inhibitor)
Cc1nn(-c2ccccc2)c(Cl)c1/C=N/Nc1ccc(S(=O)(=O)Nc2ccccc2C(=O)O)cc1[N+](=O)[O-]	ALDH1A1 inh inconclusive, HPGD inh 16µM, ALOX12 inhib inconclusive
COC(=O)[C@@]1(Cc2ccccc2)[C@H]2c3cc(C(=O)N4CCCC4)n(Cc4c(CO)[nH]cc(C)c4=O)c3C[C@H]2CN1C(=O)c1ccccc1	none (no result: LMNA splice mod, PNC inhibitor)
Clc1ccc(-c2n[nH]c3c2CCC3)c(Cl)c1	HPGD inh 7.08µM
Cc1ccc(SCC(=O)NCc2ccc(F)cc2)cc1	none (no result: HPGD inh, ALOX12 inhib, PNC inhibitor)
O=C(O)[C@H](C1NCCS1)N1C(=O)c2ccccc2C1=O (stereo partly specified)	none (no result: LMNA splice mod, ALOX12 inhib, PNC inhibitor)
O=C(/C=C/c1ccccc1Cl)NC(=S)Nc1ccccc1C(=O)NC1CCCCC1	ALDH1A1 inh 22.4µM, HPGD inh 28.2µM
c1csc(CNc2nc(-c3ccoc3)nc3ccccc23)c1	LMNA splice mod inconclusive (no result: HPGD inh, ALOX12 inhib, PNC inhibitor)
COc1cccc(Cn2c(=O)cc(C)c3c(C)nn(-c4ccc(C)cc4)c32)c1	none (no result: ALDH1A1 inh, HPGD inh, ALOX12 inhib, PNC inhibitor)
C(=C\c1ccccc1)/CSc1nnc(-c2ccncc2)n1Cc1ccco1	ALDH1A1 inh inconclusive
CCN(CC)c1ccc(/C=N/N2CCN(c3ccccn3)CC2)cc1	ALDH1A1 inh 22µM (no result: LMNA splice mod, HPGD inh, ALOX12 inhib, PNC inhibitor)
COc1ccccc1CNC(=O)CSC1=NCCS1	ALDH1A1 inh inconclusive (no result: HPGD inh, ALOX12 inhib, PNC inhibitor)
O=C1c2ccccc2C(=O)N1CCSc1ncn[nH]1	none
CC(=O)c1cc2c(cc1NC(=O)CCCC(=O)O)OCO2	none
COc1ccc(N2C(=O)CCC(C(=O)N(C)CCc3ccccn3)C2c2ccc(OC)c(OC)c2)cc1 (stereo unspecified)	none (no result: LMNA splice mod, HPGD inh, ALOX12 inhib, PNC inhibitor)
C=CCOc1c(Br)cc(CNn2cn[nH]c2=S)cc1OC	none (no result: HPGD inh, ALOX12 inhib, PNC inhibitor)
COC(=O)c1ccc(OCC2c3cc(OC)c(OC)cc3CCN2C(=O)C2CC2)cc1 (stereo unspecified)	ALDH1A1 inh inconclusive
COc1ccccc1CNC(=O)C1CCN(Cc2nc(-c3cccc(Cl)c3)oc2C)CC1	LMNA splice mod inconclusive
Cc1nc(NC(=O)c2ccccc2)sc1-c1csc(Nc2ccc(F)cc2)n1	ALDH1A1 inh inconclusive, HPGD inh inconclusive, PNC inhibitor -100.0
CCOc1ccc(-n2nc(C(=O)N3CCN(CC)CC3)c3ccccc3c2=O)cc1	PNC inhibitor -86
CC(C)c1ccc(/C=C/C(=O)NCCC2=CCCCC2)cc1	LMNA splice mod inconclusive, ALDH1A1 inh 4.5µM, ALOX12 inhib inconclusive, PNC inhibitor inconclusive
CCc1ccc(NC(=O)Nc2cn(C)c(=O)c3ccccc23)cc1	none (no result: ALDH1A1 inh, HPGD inh, ALOX12 inhib, PNC inhibitor)
CSc1nc(C)c(Oc2ccccc2)c(=O)n1C	HPGD inh 12.6µM
CC(=O)/C(C#N)=C1\NC(=O)C(Cc2ccc(C)c(C)c2)S1 (stereo unspecified)	LMNA splice mod inconclusive, PNC inhibitor -108
CCOC(=O)C1CCN(S(=O)(=O)c2ccc(C(C)=O)cc2)CC1	PNC inhibitor -100.0
Cc1ccc(C(=O)N/N=C/c2cc(C)n(-c3ccc(Br)cc3)c2C)cc1[N+](=O)[O-]	ALDH1A1 inh 10µM, HPGD inh inconclusive
O=C(NC1CCCCC1)Sc1ccc(Cl)cc1	ALDH1A1 inh inconclusive, HPGD inh 8.9µM
COc1ccc(C(=O)NCCC2=CCCCC2)cc1	none
O=C(O)C1C2C=CC(C2)C1C(=O)NCc1ccco1 (stereo unspecified)	none (no result: HPGD inh, ALOX12 inhib, PNC inhibitor)
O=C1OCCN1/N=C\c1ccc([N+](=O)[O-])o1	LMNA splice mod inconclusive (no result: PNC inhibitor)
COc1cc(C(=S)N2CCOCC2)ccc1OS(=O)(=O)c1ccc(NC(C)=O)cc1	LMNA splice mod inconclusive
O=C(CCCc1ccccc1)NC1CC(=O)N(c2ccc(F)cc2)C1 (stereo unspecified)	none (no result: ALDH1A1 inh, HPGD inh, ALOX12 inhib, PNC inhibitor)
CCCc1cc(=O)[nH]c(-n2[nH]c3c(c2=O)CCCC3)n1	ALDH1A1 inh 24µM, HPGD inh 22µM
CC(NC(=O)Cn1cnc([N+](=O)[O-])n1)c1ccccc1 (stereo unspecified)	none
CCOC(=O)COc1cc([N+](=O)[O-])cc2cccnc12	none (no result: LMNA splice mod, HPGD inh, ALOX12 inhib, PNC inhibitor)
